# Key:
# Assay in all cases: DAPPL (digital affinity profiling via proximity ligation, sequencing); 10 mM Tris-HCl pH 7.5, 50 mM NaCl, 1 mM DTT, 4% glycerol, room temperature, 30 min; GST-TFs on glutathione beads, 16-mer random dsDNA library, 0.1% formaldehyde crosslink after washing; high values mean tight binding
# Conditions in all cases: protein: recombinant; tags: N-terminal GST; dsDNA, one strand shown
# ETV1 = ETV1 (Homo sapiens, UniProt P50549 1-477)
# Outline: (§1)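 After expression in yeast as GST fusions, human transcription factors were bound to glutathione beads, DNA-barcoded and mixed with a tag-only sample. The pools were incubated with 200 nmole of a 16-mer random double-stranded DNA library in Tris/NaCl/DTT/glycerol buffer (30 min, room temperature), washed and crosslinked with 0.1% formaldehyde. Proximity ligation with BsaI/T4 ligase ran for 1 h at 37 °C, before PCR amplification and sequencing on an Illumina NextSeq500. Binding signal is a hexamer's read frequency for a factor divided by its frequency for the tag-only sample.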
# ERF = molecular target: T1, ERF (Homo sapiens, UniProt P50548 1-548)
# T1 sequence: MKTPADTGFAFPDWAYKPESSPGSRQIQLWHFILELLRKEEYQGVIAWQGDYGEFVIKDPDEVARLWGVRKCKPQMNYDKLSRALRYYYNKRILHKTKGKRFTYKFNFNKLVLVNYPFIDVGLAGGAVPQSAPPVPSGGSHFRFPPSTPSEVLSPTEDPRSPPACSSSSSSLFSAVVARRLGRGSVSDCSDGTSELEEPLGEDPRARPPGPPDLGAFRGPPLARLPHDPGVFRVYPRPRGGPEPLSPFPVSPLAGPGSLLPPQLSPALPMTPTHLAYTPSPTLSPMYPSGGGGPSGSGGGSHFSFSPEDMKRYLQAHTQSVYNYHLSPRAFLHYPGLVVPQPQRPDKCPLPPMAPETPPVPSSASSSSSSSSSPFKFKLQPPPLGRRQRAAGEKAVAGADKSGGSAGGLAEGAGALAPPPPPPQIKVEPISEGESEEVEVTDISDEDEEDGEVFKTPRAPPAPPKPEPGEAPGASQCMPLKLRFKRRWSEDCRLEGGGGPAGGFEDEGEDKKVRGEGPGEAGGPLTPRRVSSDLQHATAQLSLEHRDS
# Outline: as §1
# ETV3L = molecular target: T2, ETV3L (Homo sapiens, UniProt Q6ZN32 1-361)
# T2 sequence: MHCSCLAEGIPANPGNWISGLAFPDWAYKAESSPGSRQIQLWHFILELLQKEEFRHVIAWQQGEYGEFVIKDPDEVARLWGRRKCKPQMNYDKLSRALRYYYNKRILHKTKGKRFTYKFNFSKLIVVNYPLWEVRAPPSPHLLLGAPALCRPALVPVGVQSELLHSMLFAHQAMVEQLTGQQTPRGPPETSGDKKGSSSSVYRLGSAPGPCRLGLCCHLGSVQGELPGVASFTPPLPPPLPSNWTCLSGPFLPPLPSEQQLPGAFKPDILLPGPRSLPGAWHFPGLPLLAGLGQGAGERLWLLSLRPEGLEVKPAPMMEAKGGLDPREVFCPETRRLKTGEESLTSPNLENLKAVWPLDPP
# Outline: as §1
# ETS2 = molecular target: T3, ETS2 (Homo sapiens, UniProt P15036 1-469)
# T3 sequence: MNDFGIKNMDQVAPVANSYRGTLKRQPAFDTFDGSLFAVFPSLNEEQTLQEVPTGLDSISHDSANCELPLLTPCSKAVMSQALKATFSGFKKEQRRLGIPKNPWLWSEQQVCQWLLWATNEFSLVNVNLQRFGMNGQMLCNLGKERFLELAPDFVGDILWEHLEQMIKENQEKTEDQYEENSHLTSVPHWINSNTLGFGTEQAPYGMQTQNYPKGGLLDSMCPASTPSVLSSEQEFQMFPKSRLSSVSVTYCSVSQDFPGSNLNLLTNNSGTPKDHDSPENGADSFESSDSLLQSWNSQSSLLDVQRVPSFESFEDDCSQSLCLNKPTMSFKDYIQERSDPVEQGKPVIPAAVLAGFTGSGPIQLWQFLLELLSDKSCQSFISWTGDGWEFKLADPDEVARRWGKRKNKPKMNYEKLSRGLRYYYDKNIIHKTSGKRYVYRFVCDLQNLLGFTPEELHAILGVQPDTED
# Outline: as §1
# SPDEF = molecular target: T4, SPDEF (Homo sapiens, UniProt O95238 1-335)
# T4 sequence: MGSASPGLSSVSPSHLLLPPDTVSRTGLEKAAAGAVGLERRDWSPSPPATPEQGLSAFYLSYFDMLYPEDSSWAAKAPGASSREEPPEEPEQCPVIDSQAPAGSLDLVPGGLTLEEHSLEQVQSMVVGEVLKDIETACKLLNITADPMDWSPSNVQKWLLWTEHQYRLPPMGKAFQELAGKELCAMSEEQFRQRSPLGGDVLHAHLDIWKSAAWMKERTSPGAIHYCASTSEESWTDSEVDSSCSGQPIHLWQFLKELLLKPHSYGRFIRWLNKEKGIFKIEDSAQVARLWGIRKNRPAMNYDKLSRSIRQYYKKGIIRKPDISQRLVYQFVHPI
# Outline: as §1
# ETV7 = molecular target: T5, ETV7 (Homo sapiens, UniProt Q9Y603 1-341)
# T5 sequence: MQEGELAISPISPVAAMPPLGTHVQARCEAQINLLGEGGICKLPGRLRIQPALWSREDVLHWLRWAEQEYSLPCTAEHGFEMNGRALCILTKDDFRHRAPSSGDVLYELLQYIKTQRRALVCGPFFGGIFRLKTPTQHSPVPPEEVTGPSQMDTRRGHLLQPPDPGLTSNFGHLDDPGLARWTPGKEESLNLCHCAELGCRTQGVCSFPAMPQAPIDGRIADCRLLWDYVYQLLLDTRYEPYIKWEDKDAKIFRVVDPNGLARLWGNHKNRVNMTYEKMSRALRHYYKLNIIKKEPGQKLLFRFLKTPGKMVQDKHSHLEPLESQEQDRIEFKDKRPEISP
# Outline: as §1
# ELF5 = molecular target: T6, ELF5 (Homo sapiens, UniProt Q9UKW6-2 1-255)
# T6 sequence: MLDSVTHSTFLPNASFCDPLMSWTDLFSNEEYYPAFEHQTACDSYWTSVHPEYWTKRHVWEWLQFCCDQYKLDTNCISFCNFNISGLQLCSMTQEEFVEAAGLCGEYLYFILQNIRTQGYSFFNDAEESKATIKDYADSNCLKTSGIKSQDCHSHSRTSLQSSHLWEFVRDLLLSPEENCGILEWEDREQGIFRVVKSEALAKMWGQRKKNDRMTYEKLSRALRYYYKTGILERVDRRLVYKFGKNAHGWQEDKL
# Outline: as §1
# ETV3 = molecular target: T7, ETV3 (Homo sapiens, UniProt P41162-2 1-143)
# T7 sequence: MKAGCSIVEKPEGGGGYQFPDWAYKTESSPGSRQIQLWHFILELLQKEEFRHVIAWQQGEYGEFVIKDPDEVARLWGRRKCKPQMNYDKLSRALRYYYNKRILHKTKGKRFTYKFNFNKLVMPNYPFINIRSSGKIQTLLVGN
# Outline: as §1
# ETV6 = ETV6 (Homo sapiens, UniProt P41212 1-452)
# Chain of ETV6 (P41212 whole entry): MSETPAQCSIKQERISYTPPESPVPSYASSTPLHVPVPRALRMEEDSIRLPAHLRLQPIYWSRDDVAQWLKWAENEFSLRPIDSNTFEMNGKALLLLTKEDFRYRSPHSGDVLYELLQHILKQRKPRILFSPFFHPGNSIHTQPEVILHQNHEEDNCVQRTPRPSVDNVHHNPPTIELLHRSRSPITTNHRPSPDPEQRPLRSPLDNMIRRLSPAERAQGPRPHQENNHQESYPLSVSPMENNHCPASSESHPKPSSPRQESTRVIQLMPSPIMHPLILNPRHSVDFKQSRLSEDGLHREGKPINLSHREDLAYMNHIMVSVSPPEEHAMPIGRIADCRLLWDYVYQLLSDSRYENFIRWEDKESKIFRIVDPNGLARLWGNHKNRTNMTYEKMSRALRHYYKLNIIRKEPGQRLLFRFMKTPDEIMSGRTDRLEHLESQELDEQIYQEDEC
# Outline: as §1
# Chain of ETV1 (P50549 whole entry, the tested form may be a part): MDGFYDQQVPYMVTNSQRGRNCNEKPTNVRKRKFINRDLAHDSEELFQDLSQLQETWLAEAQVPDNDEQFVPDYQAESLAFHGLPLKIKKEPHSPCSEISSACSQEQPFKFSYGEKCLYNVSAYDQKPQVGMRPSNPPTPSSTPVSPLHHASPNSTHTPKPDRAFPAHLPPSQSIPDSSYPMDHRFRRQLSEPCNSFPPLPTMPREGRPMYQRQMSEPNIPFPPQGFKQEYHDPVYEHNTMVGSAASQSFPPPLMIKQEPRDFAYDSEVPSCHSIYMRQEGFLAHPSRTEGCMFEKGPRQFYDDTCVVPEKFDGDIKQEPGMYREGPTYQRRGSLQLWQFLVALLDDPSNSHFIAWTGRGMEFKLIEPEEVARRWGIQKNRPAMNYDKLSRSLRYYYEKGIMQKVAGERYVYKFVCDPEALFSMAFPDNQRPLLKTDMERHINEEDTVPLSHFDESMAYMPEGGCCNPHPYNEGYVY
sequence,measurement,setting,value
TCCTAC,binding signal,ETV1,"1.39 fold enrichment (6-mer frequency, TF over GST control)"
same,binding signal,ERF,"1.5 fold enrichment (6-mer frequency, TF over GST control)"
same,binding signal,ETV3L,"1.52 fold enrichment (6-mer frequency, TF over GST control)"
same,binding signal,ETS2,"1.48 fold enrichment (6-mer frequency, TF over GST control)"
same,binding signal,SPDEF,"1.43 fold enrichment (6-mer frequency, TF over GST control)"
same,binding signal,ETV7,"1.39 fold enrichment (6-mer frequency, TF over GST control)"
same,binding signal,ELF5,"1.79 fold enrichment (6-mer frequency, TF over GST control)"
same,binding signal,ETV3,"1.48 fold enrichment (6-mer frequency, TF over GST control)"
same,binding signal,ETV6,"1.47 fold enrichment (6-mer frequency, TF over GST control)"

# — article PMC7862700, “An all-to-all approach to the identification of sequence-specific readers for epigenetic DNA modifications on cytosine”
